From PubChem
Only some compounds are listed: those with a hit (about 1.9% of all), similar ones and a draw of the others.
Glyco luc inh: N-linked glycosylation inhibition; D54 ERlucT glycosylation luciferase reporter, 24 h; percent of 100 nM tunicamycin response; AID 588692; 0.23% of 360,000 active; reporter increase, % at 12.5 µM;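 active = mean luciferase reporter signal, scaled so untreated is 0 and the glycosylation-blocking control 100, at or above a set limit in every replicate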;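 note: luciferase carries N-glycosylation sites so blocking glycosylation raises the light; 0% = median of neutral control wells and 100% = median of 100 nM tunicamycin wells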
NSD2 HMT inh: inhibitors of human histone methyltransferase NSD2 | AID 743445 | inhibition, % at 12.5 µM | NSD2 peptide methylation, AlphaScreen, 120 min | O96028 | 0.54% of 310,000 active
DSG3 Ab inh: inhibitors of pemphigus antibody binding to human desmoglein-3; DSG3-coupled beads, scFv-anti-DSG3-GFP binding, flow cytometry; active compounds read low; AID 588358; binding (percent of control), % at 10 µM; P32926; 0.48% of 310,000 active;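 active = binding more than 3 SD below its plate's average and above zero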;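 note: hits lower antibody fragment binding to DSG3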
Target sequence (P32926 whole entry, looked up, the tested form may be a part): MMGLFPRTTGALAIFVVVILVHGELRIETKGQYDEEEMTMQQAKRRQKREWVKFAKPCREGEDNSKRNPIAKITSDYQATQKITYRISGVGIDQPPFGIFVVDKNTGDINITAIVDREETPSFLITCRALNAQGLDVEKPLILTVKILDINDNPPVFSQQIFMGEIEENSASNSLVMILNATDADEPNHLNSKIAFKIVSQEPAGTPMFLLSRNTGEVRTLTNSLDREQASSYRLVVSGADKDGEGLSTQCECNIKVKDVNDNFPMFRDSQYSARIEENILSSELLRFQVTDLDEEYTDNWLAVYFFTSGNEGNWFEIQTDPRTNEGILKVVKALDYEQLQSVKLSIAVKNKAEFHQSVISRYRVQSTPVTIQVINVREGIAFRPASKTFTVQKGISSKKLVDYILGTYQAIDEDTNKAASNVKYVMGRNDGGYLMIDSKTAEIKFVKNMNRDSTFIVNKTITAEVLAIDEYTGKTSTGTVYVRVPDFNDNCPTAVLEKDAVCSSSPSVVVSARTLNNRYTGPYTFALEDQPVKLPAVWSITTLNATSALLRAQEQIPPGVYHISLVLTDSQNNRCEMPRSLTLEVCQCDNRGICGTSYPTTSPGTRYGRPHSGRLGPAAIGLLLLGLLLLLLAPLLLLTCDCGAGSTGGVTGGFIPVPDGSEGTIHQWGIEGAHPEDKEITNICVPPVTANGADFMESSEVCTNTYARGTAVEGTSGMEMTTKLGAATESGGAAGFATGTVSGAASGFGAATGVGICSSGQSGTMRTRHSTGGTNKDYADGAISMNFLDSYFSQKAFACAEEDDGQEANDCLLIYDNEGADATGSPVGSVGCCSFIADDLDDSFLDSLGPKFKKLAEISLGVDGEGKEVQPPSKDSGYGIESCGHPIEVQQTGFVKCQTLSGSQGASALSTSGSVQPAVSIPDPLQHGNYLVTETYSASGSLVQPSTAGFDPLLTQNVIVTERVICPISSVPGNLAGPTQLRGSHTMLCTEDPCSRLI
ATG4B inh: inhibitors of human ATG4B cysteine protease | ATG4B cleavage of LC3-PLA2, NBD-HPC fluorescence, 1 h | 0.51% of 340,000 active | inhibition, % at 8.33 µM | Q9Y4P1; in the data active = inhibition above about 40%
Vif inh: inhibitors of HIV Vif; HEK293T cells, Vif self-association by quenched fluorescence, imaging, 24 h; inhibition, % at 7.49 µM; 0.35% of 340,000 active; in the data active = inhibition above about 50%, passing the limit was not always enough
CaV13 ICDI inh: Disruptors of the CACNA1D IQ motif to Ca2+-dependent inactivation inhibitor domain association, primary screening, Förster resonance energy transfer in intact living …; 0.098% of 340,000 active; inhibition, % at 12.3 µM; HEK cells, CFP/YFP FRET ICDI-IQ, plate reader, 10 min; percent FRET-ratio fall versus neutral wells;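 active = mean replicate inhibition of at least 30% and at least 1% of replicates passing that level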;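 note: 0% = median of the neutral control wells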
ATG4B confirm: ATG4B (human) inhibition, single-dose confirmed; shares compounds with ATG4B inh; ATG4B protease fluorescent substrate cleavage assay; inhibition, % at 8.33 µM; 92% of 320 active; in the data active = inhibition above about 39%
PLA2 counter: counter-screen for ATG4B inhibitors: human phospholipase A2 | shares compounds with ATG4B inh | purified PLA2, NBD-C6-HPC fluorescence, 45 min | inhibition, % at 8.33 µM | 66% of 1,600 active
Numbers without * were called inactive; . = no result shown; + = active, no number. Cut-off read from the data, not from the text of the source, unless noted: active = inhibition above about 50%; inactive = the rest.

SMILES | Glyco luc inh | NSD2 HMT inh | DSG3 Ab inh | ATG4B inh | Vif inh | CaV13 ICDI inh | PLA2 counter | others
CCc1cccc(CC)c1NC(=O)COC(=O)c1ccccc1-c1nc2ccccc2s1 | -2.3 | -1.4 | 103.8 | 66.0* | -5.9 | 1.8 | 73.7*
Cc1cc(Cl)ccc1OCCCC(=O)N1CCCCC1 | 0.3 | -3.1 | 99.5 | -1.1 | . | -7.0 | .
Cc1occc1C(=O)N1CCCC(Nc2ccc(C(C)C)cc2)C1 (stereo not drawn) | -0.9 | 5.5 | 101.8 | 49.7* | 10.6 | -10.2 | 58.3*
COCCNc1nc(CSc2ccccc2)nc2sc(C)c(C)c12 | -3.7 | -1.5 | 86.7 | 45.6* | -1.6 | -3.2 | 49.4
O=C(O)CSC1CC(=O)N(c2ccc(Cl)cc2)C1=O (stereo not drawn) | 0.4 | 1.5 | 102.0 | -2.1 | 3.6 | -4.4 | .
CC(C)=C1SC(N2CCN(c3ccc(C)cc3)CC2)=NC1=O | 3.1 | -2.1 | 104.3 | -7.2 | 0.1 | -5.0 | .
CCOC(=O)c1nc2nc(C)cc(=O)n2[nH]1 | 2.6 | 1.7 | 94.2 | 4.2 | -3.4 | -5.7 | .
Cc1csc(-c2cc(C(=O)NCc3cc(C(F)(F)F)cc(C(F)(F)F)c3)n[nH]2)c1 | 0.4 | -1.6 | . | . | 14.0 | -17.0 | .
Cc1cccc(C)c1N1CCN(S(=O)(=O)c2ccc(F)cc2)CC1 | -0.7 | 6.0 | . | 50.8* | -12.7 | -2.0 | 62.0*
CC(/C=C1\SC(=S)N(NC(=O)c2ccc(C)cc2)C1=O)=C\c1ccccc1 | -0.9 | 1.1 | . | 0.9 | 9.0 | . | .
CCCCCCCCCCCCCCC(O)C[N+](C)(CCO)CCO (stereo not drawn) | -9.0 | -1.7 | 89.1 | 42.7* | 5.0 | -5.0 | 41.9 | ATG4B confirm=64.4*
COc1ccc(NCN2C(=O)C3C4C=CC(C4)C3C2=O)cc1 (stereo not drawn) | 0.1 | 7.4 | 99.3 | 0.6 | . | -5.5 | .
O=C1NC(=S)/C(=C\c2ccc(-c3ccccc3Cl)o2)S1 | 1.1 | 11.6 | 89.0 | 65.0* | 0.7 | -5.9 | 7.7
CCOC(=O)c1c(NC(=O)C(C)Sc2nnc(C)c(=O)[nH]2)sc2c1CCCC2 (stereo not drawn) | 0.0 | 0.3 | 99.1 | 62.4* | 9.2 | -7.4 | 64.9*
COc1cc2c(cc1NC(=O)COC(=O)[C@@H](NS(=O)(=O)c1cccc(Cl)c1)C(C)C)oc1ccccc12 | -2.7 | 0.7 | 80.0 | 47.0* | 17.9 | -17.3 | 62.6*
COC(=O)c1ccc(NC(=S)NC2CCc3ccccc32)cc1 (stereo not drawn) | 0.9 | -0.2 | 108.1 | 48.2* | -0.8 | -3.1 | 56.2*
Cc1ccc(CN2CCN(Cc3nc4c(s3)CCCC4)CC2CCO)cc1 (stereo not drawn) | -1.1 | 2.1 | 99.2 | -1.1 | -1.0 | -3.9 | .
COC(=O)c1ccc(C(=O)N2CCCC(Nc3ccc(C(C)C)cc3)C2)cc1 (stereo not drawn) | 3.6 | 15.5 | 106.2 | 81.3* | -2.2 | -5.8 | 82.4*
O=[N+]([O-])c1ccccc1/C=N\N1CCN(c2ccccc2)CC1 | 1.6 | 12.2 | 103.3 | -3.0 | 12.6 | -7.2 | .
Cc1cc(N/N=C/c2cccc(Cl)c2)nc(NCc2ccccc2)n1 | -2.6 | -2.5 | 106.1 | 76.3* | -1.4 | -5.0 | 83.5*
O=S1(=O)N[C@@H](Cc2ccccc2)COc2cccc(N3CCC[C@@H]3CO)c21 | . | . | . | . | . | -8.9 | .
Cc1cc(C)c(N(CC(=O)NC(C)(C)C)C(=O)CNC(=O)c2cccs2)c(C)c1 | -1.2 | -0.1 | . | 14.9 | 9.8 | 4.0 | .
CC(=O)c1sc2nc(-c3cccs3)ccc2c1N | 3.0 | -4.9 | . | -8.9 | 28.4 | -4.2 | .
CN1CCC2(CC1)N=C(c1ccc(F)cc1)C(=S)N2C(=O)c1ccc(C(C)(C)C)cc1 | 4.2 | 2.1 | 100.5 | 44.6* | -16.1 | -2.4 | 9.7
Cc1ccc(OCc2nnc(SCC(=O)c3ccccc3)n2-c2ccccc2)cc1 | -4.1 | 0.1 | 114.8 | 74.5* | -10.5 | -3.2 | 77.6*
SMILES | Glyco luc inh | NSD2 HMT inh | DSG3 Ab inh | ATG4B inh | Vif inh | CaV13 ICDI inh | PLA2 counter | others
Cc1ccc2nc3n(c(=O)c2c1)-c1cc2ccccc2cc1C(=O)NC3CC(C)C (stereo not drawn) | 3.9 | . | . | . | -9.0 | -3.4 | .
COc1ccc(-c2cc(C)no2)cc1S(=O)(=O)Nc1cccc(C)c1 | 5.3 | 0.0 | . | -17.5 | -7.4 | -4.4 | .
O=C(O)C(Cc1ccccc1)N1C(=O)/C(=C/C=C/c2ccco2)SC1=S (stereo not drawn) | 0.9 | + | 88.0 | 68.9* | -14.5 | -7.2 | 59.4*
O=C(OCC(=O)N1CCCCC1)c1cc2ccccc2cc1O | -0.7 | 0.5 | 107.0 | -6.9 | 2.2 | -5.3 | .
Cc1ccccc1NC(=O)c1ccc(NS(=O)(=O)c2cc(C(C)(C)C)cc(C)c2C)cc1 | -2.1 | -0.8 | 109.4 | 46.9* | -12.4 | -3.0 | 41.9
N#Cc1c(NC(=S)NC(=O)C2CCCC2)sc2c1CCCCC2 | -3.0 | -0.9 | 97.5 | 73.9* | -11.1 | -3.6 | -10.8
O=C(/C=C/c1ccc(Cl)cc1)N1CCN(c2c(Cl)cccc2[N+](=O)[O-])CC1 | -2.7 | -0.3 | 120.7 | 43.8* | -8.9 | -2.5 | 47.3
COc1ccc(C(C)=O)cc1CSc1nc2ccccc2c(=O)n1-c1ccccc1C | 1.3 | -0.2 | 114.1 | 52.8* | 5.5 | -3.1 | 81.3*
COc1ccc(NC(=O)CSc2nc(O)cc(=O)[nH]2)c(OC)c1 | 0.3 | -0.9 | 95.5 | -4.1 | 3.1 | -3.5 | .
O=C(Nc1ccncc1)c1ccc(Cl)cc1 | -0.1 | -2.0 | 107.9 | -3.4 | -1.4 | -4.6 | .
O=C(O)c1cc(-c2ccco2)nn1-c1cccc(Cl)c1 | -0.7 | 29.4 | . | 17.3 | 3.5 | -5.0 | .
O=C(NCc1nnc2c3ccccc3c(-c3ccccc3)nn12)c1ccc(Cl)cc1 | -2.0 | -0.1 | 86.6 | 42.1* | -1.7 | 9.4 | 58.1*
Cc1cc(N/N=C/c2ccccc2)nc(NCc2ccccc2)n1 | -3.3 | -0.6 | 103.2 | 68.9* | 0.0 | . | 75.7*
Cc1cc(N/N=C/c2ccccc2F)nc(NCc2ccccc2)n1 | -0.9 | -0.9 | 114.9 | 58.5* | -5.5 | -13.0 | 79.2*
COc1ccc(NC(=O)NC2CCCc3ccccc32)c(OC)c1 (stereo not drawn) | -1.9 | -4.7 | 118.9 | 15.3 | 2.4 | -3.0 | .
Cc1nn(-c2cccc(C(F)(F)F)c2)c(Cl)c1/C=N/Nc1cccc(C(=O)O)c1 | -6.7 | 3.6 | 96.0 | 56.8* | 1.7 | -13.3 | 66.7*
CCOC(=O)Cc1cc(-c2ccc(F)cc2)nc2ccc3ccccc3c12 | -1.7 | -1.5 | 103.0 | 28.7 | -2.1 | -4.9 | .
